# Laboratory results from PubChem BioAssay (NCI).
# The panel holds about 79,000 compounds, 15% with a hit somewhere; the sample as a whole holds those more often. A number with no mark means an inactive call. Active and inactive are the calls of the source. No stated cut-off is given here; in the data, active means growth inhibition above about 70%; inactive means the rest.
# Assays:
# [1] = NCI Yeast Anticancer Drug Screen. Data for the rad50 strain (AID 155);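 further: 0% = growth of vehicle-only cultures of the same strain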; conditions: S. cerevisiae rad50 strain growth inhibition; at 50.0 µM; stronger effect = higher value
# Procedure, shortened: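 Vehicle-treated cultures provide the reference for the growth inhibition reported for compound-exposed, repair-deficient yeast.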
# [2] = NCI Yeast Anticancer Drug Screen. Data for the mec2-1 strain (AID 157); conditions: S. cerevisiae mec2-1 strain, at 50.0 µM, stronger effect = higher value
# Procedure, shortened: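 Vehicle-treated cultures served as reference for growth inhibition of compound-exposed mec2-1 yeast.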
# [3] = NCI Yeast Anticancer Drug Screen. Data for the sgs1 mgt1 strain (AID 161);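 further: 0% = growth of cultures given vehicle only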; conditions: S. cerevisiae sgs1 mgt1 strain, at 50.0 µM, stronger effect = higher value
# Procedure, shortened: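 Inhibition of yeast growth, normalised to vehicle-treated controls, is reported for a strain bearing genetic alterations in DNA damage repair.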
# [4] = NCI Yeast Anticancer Drug Screen. Data for the cln2 rad14 strain (AID 165);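 further: 0% = growth equal to vehicle treated cultures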; conditions: S. cerevisiae cln2 rad14 strain, at 50.0 µM, stronger effect = higher value
# Procedure, shortened: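 Each compound was tested on cln2 rad14 yeast. Inhibition of growth was calculated against vehicle-exposed controls.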
# [5] = NCI Yeast Anticancer Drug Screen. Data for the bub3 strain (AID 167); conditions: S. cerevisiae bub3 mutant strain, at 50.0 µM, stronger effect = higher value
# Procedure, shortened: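 Mutant yeast screening strain plus compound; vehicle-treated cultures serve as the 0% inhibition reference.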
# [6] = NCI Yeast Anticancer Drug Screen. Data for the mlh1 rad18 strain (AID 175); conditions: S. cerevisiae mlh1 rad18 strain growth inhibition; at 50.0 µM; stronger effect = higher value
# Procedure, shortened: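 Vehicle-treated cultures served as the reference for growth inhibition in a yeast strain carrying DNA damage repair alterations exposed to each compound.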
Compound,growth inhibition [1],growth inhibition [2],growth inhibition [3],growth inhibition [4],growth inhibition [5],growth inhibition [6]
O=Cc1cc(Cl)cc(Cl)c1,5%,-18.1%,0.85%,8.7%,8.95%,6.55%
COC1(C)CNCC(C)(C)NC(=O)C(C)(OC)CNCC(C)(C)NC1=O (centres undefined),-10.9%,2.1%,-20.7%,-17%,-32.5%,-19.6%
Cc1cccc(C)c1NC(=O)Nc1cccc(Cl)c1,6.3%,15.6%,7.7%,-0.5%,11%,-0.8%
COc1cc(CN=c2nc(N(C)C)ss2)cc(OC)c1OC,-27.8%,-11.2%,9.15%,-3.35%,-11.6%,-4.35%
Oc1ccc(N=Cc2ccc(C=Nc3ccc(O)cc3)cc2)cc1,-22.9%,-12.6%,-19%,-7.7%,-13.4%,-16.4%
COC(=O)c1ccccc1NCc1cc(Cl)ccc1O,96.2% (active),97.3% (active),96.7% (active),92.8% (active),95.8% (active),94.9% (active)
COc1ccc(OC)c(C(=O)C2=C(c3cc(OC)ccc3OC)CCC2)c1,7.3%,38.4%,33.2%,2.1%,44.4%,28.4%
Cc1ccc(S(=O)(=O)C2=c3nc4ccccc4cc3=C3C(=O)c4ccccc4C(=O)C32)cc1 (centres undefined),-14.3%,-18.9%,-20.8%,-75.9%,-24.4%,-3.7%
CCOC(=O)c1c[nH]c2nc(N)ccc2c1=O,-3.75%,-0.2%,9.9%,-16.4%,-0.7%,-5.4%
O=CC1N=C(Cc2ccccc2)OC1=O (centres undefined),25.6%,10%,-6.2%,-4.55%,-7.35%,8.2%
CC(=O)Oc1c(C)n(C(C)=O)c2cc(Cl)ccc12,1.35%,-5.55%,15.3%,-45%,6.15%,-8.3%
CCCCC(CC)COB(OCC(CC)CCCC)OCC(CC)CCCC (centres undefined),-41%,-38.3%,-22.1%,-0.8%,-23.2%,-24.3%
CCOC(=O)C(Cc1ccc(N=NN(C)C)cc1)NC(=O)CC1c2ccccc2-c2ccccc21 (centres undefined),13.8%,7.2%,20.7%,-6.25%,47.6%,8.3%
O=C1CN(CCCCl)CC(=O)N2Cc3ccccc3CN12,-9.05%,5.3%,-15.7%,-10.1%,-3.7%,-20.1%
O=C(COc1ccc(F)cc1)OCCO,13.9%,-20.9%,-2.55%,-33.2%,-15.3%,-18.9%
O=C(Cc1ccccc1)N/N=C(\C1=Nc2ccc([N+](=O)[O-])cc2NC1O)C(O)c1ccc([N+](=O)[O-])cc1 (centres undefined),10%,9.6%,1.7%,18.2%,20.6%,18.2%
CCOc1ccccc1NC(=O)CC1Sc2ccccc2NC1=O (centres undefined),24.5%,-14.7%,15.3%,2.55%,3.85%,21.5%
CCCCCCCCCCCCCCCCCCCl,4.9%,6.6%,0.05%,-31.1%,5.7%,28.4%
CC(=O)c1sc2c(c1OC(=O)c1ccco1)c(=O)n(-c1ccccc1)c(=S)n2-c1ccccc1,20.8%,18.2%,23.7%,25.6%,6.85%,33.9%
CN1CCC(c2ccccc2)(c2ccccc2)OC1c1ccccc1 (centres undefined),1.65%,-12.2%,-7.85%,1.35%,8.85%,-18.2%

Compound,growth inhibition [1],growth inhibition [2],growth inhibition [3],growth inhibition [4],growth inhibition [5],growth inhibition [6]
CCN(CC)CCC(=O)c1ccc(Oc2ccc(Cl)cc2)cc1,96.8% (active),83.8% (active),99% (active),80.2% (active),98.9% (active),99.2% (active)
O=C(CC(=O)c1cccc([N+](=O)[O-])c1)C(=O)Nc1ccccc1,-30.5%,-28.8%,14.7%,11.1%,-8.05%,-5.55%
CC(OC(=O)Nc1ccccc1)c1ccccc1 (centres undefined),37.2%,7.9%,11.9%,9.9%,9.2%,17.4%
O=C(NC(NC(NC(=O)c1ccc([N+](=O)[O-])cc1)c1ccc([N+](=O)[O-])cc1)c1ccc([N+](=O)[O-])cc1)c1ccc([N+](=O)[O-])cc1 (centres undefined),3.35%,-10.4%,1.65%,-24.9%,-5.3%,-7.95%
COc1ccc(/C=C2\CN(C)Cc3c2nc(N)nc3-c2ccc(OC)cc2)cc1,2.05%,-13.1%,5.2%,38.1%,-5.5%,5.75%
CCOC(=O)/C=C/C(=O)[O-].CCOC(=O)/C=C/C(=O)[O-].NC1CCCCC1N.[Pt+4],19.2%,25.9%,19.4%,-2.1%,20.1%,10.2%
CCCCOC(=O)CCc1nc2c([nH]1)c(=O)n(C)c(=O)n2C,15.8%,8.9%,9.5%,42.4%,9.65%,-0.45%
COc1ccc(-c2cc(-c3ccccc3)[nH]c(=S)c2C#N)cc1,-23.8%,-19.8%,-55.4%,-19.1%,13.3%,-30.1%
O=C(O)c1cc(C2CC2)nc2ccccc12,-1%,1.6%,0.55%,-0.95%,-14.6%,24.6%
O=C(O)c1cc2ccccc2o1,11.6%,0.95%,16.9%,20.6%,-2.6%,30%
S=c1cn[nH]c2ccccc12,16%,40.1%,16.9%,7.85%,49.6%,37.6%
CC1CCCC(=O)CCC1,2.9%,-4.6%,-9.05%,7.15%,10.8%,2.55%
CC(C)CNC(=O)c1ccccc1,0.45%,5.1%,-1.6%,-3.2%,0.5%,-4.65%
c1cc(Nc2ccncc2)ccn1,23.6%,-13%,-1.9%,6.2%,0.15%,19.9%
O=C1c2ccccc2-c2nc(/C=C/c3ccccc3)cc3c2c1nc1ccccc13,10.2%,6.2%,8.6%,7%,-9.5%,-0.25%
CC(=O)Oc1ccc2c(c1)CCC1C2CCC2(C)CC(OC(C)=O)CC12 (centres undefined),12.4%,-10.3%,-19.2%,2.95%,0.8%,-21.8%
COCOc1ccc(C(=O)C(C)c2ccc(OCOC)cc2OCOC)c(O)c1 (centres undefined),39.4%,17.2%,26.8%,23.2%,40.8%,36.8%
CC(=O)CC(=O)Nc1cccc(C)c1C,-8.1%,-15.2%,15.3%,-1.7%,9.3%,-5.6%
CCCC1C(CC)C(NC)C(C#N)(C#N)C1(C#N)C#N (centres undefined),7.05%,38.9%,8.95%,26.3%,8.3%,7.25%
